Measurements as given in PubChem BioAssay (Tox21).
Records with an inconclusive call do not appear. Calls of active or inactive are those of the source. Unless noted, the call rests on the fitted dose curve; in most records, active means well fitted curve in the direction sought with a large enough effect in the repeat runs; inconclusive means weak or mixed curves; inactive means no such curve, though single readings can be large; an effect the other way counts as inactive or inconclusive.

Legend:
[1] = A CellTox Green Cytotoxicity Assay to monitor cytotoxicity in HEK293 cells - 32 hour (AID 1224881); further: nearly all actives have a fitted effect of over 40% in size
Outline: (§1)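 Cytotoxicity was tracked continuously in HEK293 cells by a DNA-binding dye excluded from viable cells. Compounds were transferred in DMSO 5 h after seeding; fluorescence was recorded at intervals up to 40 h.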

[2] = A CellTox Green Cytotoxicity Assay to monitor cytotoxicity in HepG2 cells - 0 hour (AID 1224882); further: nearly all actives have a fitted effect of over 35% in size
Outline: (§2)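 Real-time, homogeneous cytotoxicity readout: dead-cell DNA staining by CellTox Green in HepG2 monolayers, fluorescence measured at timed intervals up to 40 h of continuous compound exposure.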

[3] = A CellTox Green Cytotoxicity Assay to monitor cytotoxicity in HepG2 cells - 32 hour (AID 1224883); further: nearly all actives have a fitted effect of over 50% in size
Outline: as §2

[4] = A CellTox Green Cytotoxicity Assay to monitor cytotoxicity in HEK293 cells - 8 hour (AID 1224884); further: nearly all actives have a fitted effect of over 35% in size
Outline: as §1

[5] = qHTS RealTime-Glo MT Cell Viability Assay in HepG2 cells - 16 hour (AID 1224885); further: nearly all actives have a fitted effect of over 50% in size
Outline: (§3)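 Viability was tracked continuously by NanoLuc luminescence from prosubstrate reduced by living HepG2 cells, at successive time points over 40 h of compound exposure. Cells with reagent were preincubated 5 h at 37 °C before compound addition.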

[6] = qHTS RealTime-Glo MT Cell Viability Assay in HEK293 cells - 24 hour (AID 1224886); further: top concentration of the series differs between compounds; nearly all actives have a fitted effect of over 50% in size
Outline: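 Viability tracked continuously by luminescence as live cells reduce a prosubstrate for NanoLuc; HEK293 cells preincubated 5 h, compound-treated at 37 C, and read at 0, 8, 16, 24, 32 and 40 h.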

[7] = qHTS RealTime-Glo MT Cell Viability Assay in HEK293 cells - 8 hour (AID 1224887); further: top concentration of the series differs between compounds; nearly all actives have a fitted effect of over 50% in size
Outline: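 Nonlytic bioluminescent viability monitoring. HEK293 at 600 cells/well with reagent; 5 h settle; compound transfer by pintool; plates held at 37 C and read at set time points.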

[8] = A CellTox Green Cytotoxicity Assay to monitor cytotoxicity in HEK293 cells - 16 hour (AID 1224888); further: nearly all actives have a fitted effect of over 35% in size
Outline: as §1

[9] = qHTS RealTime-Glo MT Cell Viability Assay in HepG2 cells - 0 hour (AID 1224889); further: nearly all actives have a fitted effect of over 50% in size
Outline: as §3

[10] = A CellTox Green Cytotoxicity Assay to monitor cytotoxicity in HepG2 cells - 8 hour (AID 1224890); further: nearly all actives have a fitted effect of over 45% in size
Outline: as §2

[11] = qHTS assay to identify small molecule antagonists of the estrogen receptor alpha (ER-alpha) signaling pathway using the BG1 cell line in the presence of 0.1 nM 17-beta-estradiol - cell viability counter screen (AID 1259241); further: nearly all actives have a fitted effect of over 40% in size
Outline: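 In this screen, hormone-deprived VM7Luc4E2 cells were seeded at 4,000 per well, dosed with compound and 0.1 nM estradiol final, and incubated 22 hr at 37C and 5% CO2; fluorogenic live-cell protease signal reported viability.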

[12] = qHTS assay to identify small molecule antagonists of the androgen receptor (AR) signaling pathway using the MDA cell line in the presence of 0.5 nM R1881 - cell viability counter screen (AID 1259242); further: nearly all actives have a fitted effect of over 45% in size
Outline: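 Cytotoxicity toward MDA-kb2 cells is measured by CellTiter-Fluor live-cell protease fluorescence after 16 hr compound exposure at 37C in the presence of 0.5 nM R1881 stimulator.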

[13] = target: Androgen receptor (Homo sapiens) (UniProt P10275); assay: qHTS assay to identify small molecule antagonists of the androgen receptor (AR) signaling pathway using the MDA cell line in the presence of 0.5 nM R1881 (AID 1259243); further: nearly all actives have a fitted effect of over 50% in size
Outline: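 Steps: seed MDA-kb2 cells, incubate 5 hr at 37C; pin-transfer compounds in DMSO; add R1881 to 0.5 nM final; incubate 16 hr; add ONE-Glo, wait 30 min at room temperature; read luminescence.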

[14] = target: Estrogen receptor (Homo sapiens) (UniProt P03372); assay: qHTS assay to identify small molecule antagonists of the estrogen receptor alpha (ER-alpha) signaling pathway using the BG1 cell line in the presence of 0.1 nM 17-beta-estradiol (AID 1259244); further: nearly all actives have a fitted effect of over 50% in size
Outline: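 After 5 days in hormone-depleted medium (charcoal-stripped serum, no phenol red), VM7Luc4E2 cells were seeded, incubated 24 h, then co-treated with compound and 0.1 nM (final) estradiol for 22 h before luminescence detection.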

[15] = qHTS assay to identify small molecule HDAC inhibitors (AID 1259364); further: top concentration of the series differs between compounds; nearly all actives have a fitted effect of over 45% in size
Outline: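 Homogeneous cell-based luminescent assay of endogenous class I/II HDAC activity; HCT-116 cells, 2 h compound exposure, 30 min HDAC-Glo development at RT.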

[16] = qHTS assay to identify small molecule HDAC inhibitors - cell viability counter screen (AID 1259365)
Outline: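 Measured quantity is CellTiter-Glo luminescence from wild-type HCT-116 cells after compound incubation of 2hr at 37C, 5% CO2; reagent developed 30min at room temperature.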

[17] = qHTS assay to identify small molecule agonists of the sonic hedgehog signaling (Shh) pathway - cell viability counter screen (AID 1259366); further: nearly all actives have a fitted effect of over 50% in size
Outline: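 In quantitative high-throughput format, 3T3 Gli1-Luc cells were exposed to compounds for 24hr and multiplexed for viability using CellTiter-Fluor, incubated 1hr at 37C before the fluorescence read.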

[18] = qHTS assay to identify small molecule antagonists of the sonic hedgehog signaling (Shh) pathway - cell viability counter screen (AID 1259367); further: nearly all actives have a fitted effect of over 55% in size
Outline: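 Using CellTiter-Fluor, viability of Gli1-Luc reporter 3T3 cells is read by fluorescence in the wells used for the Shh luciferase assay. Treatment lasts 23 hr with conditioned medium, then reagent 1 hr at 37C.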

[19] = qHTS assay to identify small molecule agonists of the sonic hedgehog signaling (Shh) pathway (AID 1259368; calls by dose curve;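 further: NIH/3T3-derived 3T3Gli1-Luc cells carrying a stable Gli1-driven firefly luciferase reporter; series mostly up to about 92 µM; nearly all actives have a fitted effect of over 15% in size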)
Outline: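 Steps: seed 3T3 Gli1-Luc cells, incubate 4 hr at 37 C, pin-transfer compounds in DMSO alongside a positive control, incubate 24 hr, add luciferase detection reagent, wait 30 min at room temperature, read luminescence.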

[20] = qHTS assay to identify small molecule phospholipidosis (PLD) inducers (AID 1259344; active means well fitted curve in the direction sought with a large enough effect; an effect the other way counts as inactive or inconclusive)
Outline: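 Fluorescent phospholipid staining (LipidTOX Red) measured by automated microscopy in fixed HepG2 cells after 24 h treatment; nuclei counterstained with Hoechst 33342; amiodarone as reference inducer.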

Measured: Potency

Sequence of Estrogen receptor (Homo sapiens) (P03372 whole entry, looked up): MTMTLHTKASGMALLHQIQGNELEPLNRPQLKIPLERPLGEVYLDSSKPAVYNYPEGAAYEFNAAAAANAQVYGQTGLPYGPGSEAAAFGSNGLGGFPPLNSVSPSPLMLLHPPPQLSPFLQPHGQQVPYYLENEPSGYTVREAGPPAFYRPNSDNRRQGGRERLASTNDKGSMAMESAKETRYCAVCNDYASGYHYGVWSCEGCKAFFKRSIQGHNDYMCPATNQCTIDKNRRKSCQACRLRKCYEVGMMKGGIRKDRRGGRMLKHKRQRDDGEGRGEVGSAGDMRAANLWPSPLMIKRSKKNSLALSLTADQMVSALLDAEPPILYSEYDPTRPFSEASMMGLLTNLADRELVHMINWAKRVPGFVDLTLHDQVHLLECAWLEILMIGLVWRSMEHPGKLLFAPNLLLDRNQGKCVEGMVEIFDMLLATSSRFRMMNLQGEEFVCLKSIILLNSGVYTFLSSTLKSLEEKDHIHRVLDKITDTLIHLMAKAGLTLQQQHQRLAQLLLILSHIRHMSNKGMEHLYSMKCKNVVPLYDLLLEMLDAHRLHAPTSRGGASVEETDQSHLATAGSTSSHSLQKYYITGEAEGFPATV
Sequence of Androgen receptor (Homo sapiens) (P10275 whole entry, looked up): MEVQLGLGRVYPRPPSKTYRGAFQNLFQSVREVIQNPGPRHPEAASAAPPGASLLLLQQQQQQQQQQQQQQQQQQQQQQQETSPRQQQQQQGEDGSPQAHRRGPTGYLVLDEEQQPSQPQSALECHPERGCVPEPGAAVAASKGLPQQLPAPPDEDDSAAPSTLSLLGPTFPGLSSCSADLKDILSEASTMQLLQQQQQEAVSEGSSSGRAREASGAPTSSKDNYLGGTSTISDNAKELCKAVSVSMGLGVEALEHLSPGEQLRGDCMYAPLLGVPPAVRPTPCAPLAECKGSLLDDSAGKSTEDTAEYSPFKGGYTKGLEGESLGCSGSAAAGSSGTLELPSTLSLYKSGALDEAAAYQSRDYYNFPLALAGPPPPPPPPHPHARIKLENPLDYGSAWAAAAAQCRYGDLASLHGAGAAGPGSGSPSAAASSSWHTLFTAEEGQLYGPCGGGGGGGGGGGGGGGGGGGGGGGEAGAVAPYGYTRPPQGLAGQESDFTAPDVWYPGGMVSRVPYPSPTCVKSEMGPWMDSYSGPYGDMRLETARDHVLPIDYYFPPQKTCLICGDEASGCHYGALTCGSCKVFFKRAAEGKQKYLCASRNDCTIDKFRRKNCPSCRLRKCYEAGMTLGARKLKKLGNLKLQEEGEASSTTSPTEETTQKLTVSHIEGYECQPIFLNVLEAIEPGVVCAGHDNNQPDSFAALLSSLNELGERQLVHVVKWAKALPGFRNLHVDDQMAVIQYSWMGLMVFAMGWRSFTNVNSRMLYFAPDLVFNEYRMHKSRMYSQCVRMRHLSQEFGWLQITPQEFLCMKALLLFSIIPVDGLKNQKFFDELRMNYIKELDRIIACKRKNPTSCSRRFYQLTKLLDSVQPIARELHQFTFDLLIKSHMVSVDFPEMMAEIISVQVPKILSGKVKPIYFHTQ

CN(C)CCN(Cc1ccsc1)c1ccccn1
inactive: [1] | [2] | [3] | [4] | [5] | [6] | [7] | [8] | [9] | [10] | [11] | [12] | [13] | [14] | [15] | [16] | [17] | [18] | [19]

CCCCCC[C@@H](O)C/C=C\CCCCCCCC(=O)OC
inactive: [1] | [2] | [3] | [4] | [5] | [6] | [7] | [8] | [9] | [10] | [11] | [12] | [13] | [14] | [15] | [16] | [17] | [19]

CN1Cc2cc(C(=O)N3CCC(C4CCNCC4)CC3)ccc2NC(CC(=O)O)C1=O (centres undefined)
inactive: [1] | [2] | [3] | [4] | [5] | [6] | [7] | [8] | [9] | [10] | [11] | [12] | [14] | [15] | [16] | [17] | [18] | [19]

CCOC(=O)C(F)(F)F
inactive: [1] | [2] | [3] | [4] | [5] | [6] | [7] | [8] | [9] | [10] | [11] | [12] | [15] | [16] | [17] | [18] | [19]

CCC(C)(C)CC
inactive: [1] | [2] | [3] | [4] | [5] | [6] | [7] | [8] | [9] | [10] | [11] | [12] | [15] | [16] | [17] | [18] | [19]

c1ccc(CNCCNCc2ccccc2)cc1
inactive: [1] | [2] | [3] | [4] | [5] | [6] | [7] | [8] | [9] | [10] | [11] | [12] | [14] | [20] | [15] | [17] | [18] | [19]

CC(COCCO)OCCO (centres undefined)
inactive: [1] | [2] | [3] | [4] | [5] | [6] | [8] | [9] | [10] | [11] | [12] | [13] | [15] | [16] | [17] | [18] | [19]
